Data taken from PubChem BioAssay AID1159580 (chemical genetic matrix, 2015).
Where “and” joins values, the source holds several entries; their conditions need not be identical. Equal entries are not always repeated. Out of some 5,500 compounds screened, about 2,000 (36%) were called active. About 18% were inconclusive and are not listed. Rule as the data show it: active = normalized growth mostly below about 0.91 (no sharp cut-off); inconclusive = no clear call, values can overlap the other calls; inactive = mostly above about 0.92. This is one part of the list. A structure can be active in one record and inactive in another.

Assay: chemical genetic growth profiling, strain panel (AID 1159580);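 also: tested at 20 µM; growth read once vehicle control cultures reached saturation at 30 °C; 1 = growth at the plate median or of vehicle wells; lower values mean less growth of the strain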
Conditions: growth OD

CC(C)COCC(CN(Cc1ccccc1)c1ccccc1)N1CCCC1 (stereo not given)
normalized growth (S. cerevisiae deletion strains, locus YJR075W, strain HOC1, stronger effect = lower value): 0.798 (active) and 1.01 (inactive) | normalized growth (S. cerevisiae deletion strains, locus YKL009W, strain mrt4, stronger effect = lower value): 0.935 (inactive) | normalized growth (S. cerevisiae deletion strains, locus YKL068W, stronger effect = lower value): 0.989 (inactive) | normalized growth (S. cerevisiae deletion strains, locus YKL085W, strain MDH1 (second series), stronger effect = lower value): 0.979 (inactive) | normalized growth (S. cerevisiae deletion strains, locus YKL085W, strain MDH1, stronger effect = lower value): 0.979 (inactive) | normalized growth (S. cerevisiae deletion strains, locus YKL160W, strain elf1, stronger effect = lower value): 1.02 (inactive) | normalized growth (S. cerevisiae deletion strains, locus YKL190W, strain CNB1, stronger effect = lower value): 0.923 (inactive) | normalized growth (S. cerevisiae deletion strains, locus YKR001C, strain vps1, stronger effect = lower value): 0.793 (active) | normalized growth (S. cerevisiae deletion strains, locus YKR026C, strain gcn3, stronger effect = lower value): 1.03 (inactive) | normalized growth (S. cerevisiae deletion strains, locus YKR091W, strain srl3, stronger effect = lower value): 1.02 (inactive) | normalized growth (S. cerevisiae deletion strains, locus YLL001W, strain dnm1, stronger effect = lower value): 1.03 (inactive) | normalized growth (S. cerevisiae deletion strains, locus YLL026W, stronger effect = lower value): 1.02 (inactive) | normalized growth (S. cerevisiae deletion strains, locus YLL041C, strain sdh2, stronger effect = lower value): 1.05 (inactive) | normalized growth (S. cerevisiae deletion strains, locus YLR027C, strain aat2, stronger effect = lower value): 1.01 (inactive) | normalized growth (S. cerevisiae deletion strains, locus YLR039C, strain RIC1, stronger effect = lower value): 0.705 (inactive) | normalized growth (S. cerevisiae deletion strains, locus YLR058C, strain SHM2, stronger effect = lower value): 0.858 (active) | normalized growth (S. cerevisiae deletion strains, locus YLR102C, strain apc9, stronger effect = lower value): 0.989 (inactive) | normalized growth (S. cerevisiae deletion strains, locus YLR113W, strain HOG1, stronger effect = lower value): 1.01 (inactive) | normalized growth (S. cerevisiae deletion strains, locus YLR221C, strain rsa3, stronger effect = lower value): 0.996 (inactive) | normalized growth (S. cerevisiae deletion strains, locus YLR258W, strain gsy2, stronger effect = lower value): 1.03 (inactive) | normalized growth (S. cerevisiae deletion strains, locus YLR262C, strain YPT6 (second series), stronger effect = lower value): 1.01 (inactive) | normalized growth (S. cerevisiae deletion strains, locus YLR262C, strain YPT6, stronger effect = lower value): 0.59 (active) | normalized growth (S. cerevisiae deletion strains, locus YLR268W, strain sec22, stronger effect = lower value): 0.935 (inactive) | normalized growth (S. cerevisiae deletion strains, locus YLR320W, strain mms22, stronger effect = lower value): 0.948 (inactive) | normalized growth (S. cerevisiae deletion strains, locus YLR330W, strain CHS5, stronger effect = lower value): 0.95 (inactive) | normalized growth (S. cerevisiae deletion strains, locus YLR342W, strain FKS1 (second series), stronger effect = lower value): 0.707 (active) | normalized growth (S. cerevisiae deletion strains, locus YLR342W, strain FKS1, stronger effect = lower value): 1 (inactive) | normalized growth (S. cerevisiae deletion strains, locus YLR357W, strain rsc2, stronger effect = lower value): 1.01 (inactive) | normalized growth (S. cerevisiae deletion strains, locus YLR370C, strain arc18, stronger effect = lower value): 1.04 (inactive) | normalized growth (S. cerevisiae deletion strains, locus YLR371W, strain rom2, stronger effect = lower value): 0.961 (inactive) | normalized growth (S. cerevisiae deletion strains, locus YLR384C, strain iki3, stronger effect = lower value): 1.03 (inactive) | normalized growth (S. cerevisiae deletion strains, locus YLR418C, strain cdc73, stronger effect = lower value): 0.698 (active) | normalized growth (S. cerevisiae deletion strains, locus YML016C, strain PPZ1, stronger effect = lower value): 0.973 (inactive) | normalized growth (S. cerevisiae deletion strains, locus YML032C, strain rad52, stronger effect = lower value): 0.904 (active) | normalized growth (S. cerevisiae deletion strains, locus YML120C, strain ndi1, stronger effect = lower value): 1.05 (inactive) | normalized growth (S. cerevisiae deletion strains, locus YML124C, strain tub3, stronger effect = lower value): 0.989 (inactive) | normalized growth (S. cerevisiae deletion strains, locus YMR058W, strain fet3, stronger effect = lower value): 0.997 (inactive) | normalized growth (S. cerevisiae deletion strains, locus YMR078C, strain ctf18, stronger effect = lower value): 0.986 (inactive) | normalized growth (S. cerevisiae deletion strains, locus YMR125W, strain sto1, stronger effect = lower value): 1.03 (inactive) | normalized growth (S. cerevisiae deletion strains, locus YMR129W, stronger effect = lower value): 1.02 (inactive) | normalized growth (S. cerevisiae deletion strains, locus YMR205C, strain PFK2, stronger effect = lower value): 1.02 (inactive) | normalized growth (S. cerevisiae deletion strains, locus YMR223W, strain ubp8, stronger effect = lower value): 0.894 (active) | normalized growth (S. cerevisiae deletion strains, locus YMR231W, strain pep5, stronger effect = lower value): 1.04 (inactive) | normalized growth (S. cerevisiae deletion strains, locus YMR307W, strain GAS1, stronger effect = lower value): 0.726 (inactive) | normalized growth (S. cerevisiae deletion strains, locus YNL067W, strain RPL9B, stronger effect = lower value): 0.843 (active) | normalized growth (S. cerevisiae deletion strains, locus YNL071W, strain lat1, stronger effect = lower value): 1.03 (inactive) | normalized growth (S. cerevisiae deletion strains, locus YNL128W, strain TEP1, stronger effect = lower value): 0.981 (inactive) | normalized growth (S. cerevisiae deletion strains, locus YNL153C, strain GIM3, stronger effect = lower value): 0.823 (active) | normalized growth (S. cerevisiae deletion strains, locus YNL175C, strain NOP13, stronger effect = lower value): 1 (inactive) | normalized growth (S. cerevisiae deletion strains, locus YNL183C, strain NPR1, stronger effect = lower value): 0.935 (inactive) | normalized growth (S. cerevisiae deletion strains, locus YNL197C, strain WHI3, stronger effect = lower value): 1.02 (inactive) | normalized growth (S. cerevisiae deletion strains, locus YNL209W, strain ssb2, stronger effect = lower value): 1.03 (inactive) | normalized growth (S. cerevisiae deletion strains, locus YNL224C, strain SQS1, stronger effect = lower value): 1.01 (inactive) | normalized growth (S. cerevisiae deletion strains, locus YNL233W, strain BNI4, stronger effect = lower value): 0.781 (active) | normalized growth (S. cerevisiae deletion strains, locus YNL248C, strain rpa49, stronger effect = lower value): 1.02 (inactive) | normalized growth (S. cerevisiae deletion strains, locus YNL250W, strain rad50, stronger effect = lower value): 0.957 (inactive) | normalized growth (S. cerevisiae deletion strains, locus YNL271C, strain bni1, stronger effect = lower value): 0.992 (inactive) | normalized growth (S. cerevisiae deletion strains, locus YNL298W, strain CLA4, stronger effect = lower value): 0.994 (inactive) | normalized growth (S. cerevisiae deletion strains, locus YNL307C, strain MCK1, stronger effect = lower value): 0.965 (inactive) | normalized growth (S. cerevisiae deletion strains, locus YNL322C, strain KRE1 (second series), stronger effect = lower value): 1.06 (inactive) | normalized growth (S. cerevisiae deletion strains, locus YNL322C, strain KRE1, stronger effect = lower value): 1 (inactive) | normalized growth (S. cerevisiae deletion strains, locus YNR049C, strain mso1, stronger effect = lower value): 1.02 (inactive) | normalized growth (S. cerevisiae deletion strains, locus YNR052C, strain pop2, stronger effect = lower value): 0.887 (active) | normalized growth (S. cerevisiae deletion strains, locus YOL006C, strain TOP1, stronger effect = lower value): 0.242 (active) | normalized growth (S. cerevisiae deletion strains, locus YOL012C, strain htz1): 0.611 (inactive) | normalized growth (S. cerevisiae deletion strains, locus YOL147C, strain pex11, stronger effect = lower value): 0.989 (inactive) | normalized growth (S. cerevisiae deletion strains, locus YOR001W, strain rrp6, stronger effect = lower value): 1.01 (inactive) | normalized growth (S. cerevisiae deletion strains, locus YOR061W, strain CKA2, stronger effect = lower value): 0.93 (inactive) | normalized growth (S. cerevisiae deletion strains, locus YOR069W, strain VPS5, stronger effect = lower value): 0.983 (inactive) | normalized growth (S. cerevisiae deletion strains, locus YOR070C, strain gyp1, stronger effect = lower value): 1.02 (inactive) | normalized growth (S. cerevisiae deletion strains, locus YOR080W, strain dia2, stronger effect = lower value): 1.06 (inactive) | normalized growth (S. cerevisiae deletion strains, locus YOR083W, strain WHI5 (second series), stronger effect = lower value): 1.03 (inactive) | normalized growth (S. cerevisiae deletion strains, locus YOR083W, strain WHI5, stronger effect = lower value): 0.967 (inactive) | normalized growth (S. cerevisiae deletion strains, locus YOR106W, strain vam3, stronger effect = lower value): 1.03 (inactive) | normalized growth (S. cerevisiae deletion strains, locus YOR136W, strain idh2, stronger effect = lower value): 0.954 (inactive) | normalized growth (S. cerevisiae deletion strains, locus YOR144C, strain elg1, stronger effect = lower value): 0.99 (inactive) | normalized growth (S. cerevisiae deletion strains, locus YOR184W, strain ser1, stronger effect = lower value): 0.888 (inactive) | normalized growth (S. cerevisiae deletion strains, locus YOR231W, strain MKK1, stronger effect = lower value): 0.982 (inactive) | normalized growth (S. cerevisiae deletion strains, locus YOR265W, strain rbl2, stronger effect = lower value): 1.02 (inactive) | normalized growth (S. cerevisiae deletion strains, locus YOR270C, strain vph1, stronger effect = lower value): 0.972 (inactive) | normalized growth (S. cerevisiae deletion strains, locus YOR290C, strain snf2, stronger effect = lower value): 1.02 (inactive) | normalized growth (S. cerevisiae deletion strains, locus YOR316C, strain cot1, stronger effect = lower value): 0.979 (inactive) | normalized growth (S. cerevisiae deletion strains, locus YPL051W, strain arl3, stronger effect = lower value): 0.99 (inactive) | normalized growth (S. cerevisiae deletion strains, locus YPL055C, strain LGE1, stronger effect = lower value): 0.653 (active) | normalized growth (S. cerevisiae deletion strains, locus YPL078C, strain atp4, stronger effect = lower value): 1.04 (inactive) | normalized growth (S. cerevisiae deletion strains, locus YPL106C, strain sse1, stronger effect = lower value): 1.06 (inactive) | normalized growth (S. cerevisiae deletion strains, locus YPL240C, strain hsp82, stronger effect = lower value): 1.02 (inactive) | normalized growth (S. cerevisiae deletion strains, locus YPL241C, strain CIN2, stronger effect = lower value): 0.98 (inactive) and 1 (inactive) | normalized growth (S. cerevisiae deletion strains, locus YPL256C, strain CLN2, stronger effect = lower value): 0.98 (inactive) | normalized growth (S. cerevisiae deletion strains, locus YPR119W, strain clb2, stronger effect = lower value): 0.989 (inactive) | normalized growth (S. cerevisiae deletion strains, locus YPR141C, strain kar3, stronger effect = lower value): 0.984 (inactive) | normalized growth (S. cerevisiae deletion strains, locus YPR163C, strain tif3, stronger effect = lower value): 0.792 (active) | normalized growth (S. cerevisiae deletion strains, locus YPR167C, strain met16, stronger effect = lower value): 0.988 (inactive) | normalized growth (S. cerevisiae deletion strains, strain wtn01, stronger effect = lower value): 0.912 (inactive) | normalized growth (S. cerevisiae strains, strain wild type, stronger effect = lower value): 0.878 (active)
